The whole screen tested about 5,500 compounds, of which about 2,000 (36%) were called active. Inconclusive results (about 18%) are left out. No stated cut-off is given here; in the data, active means normalized growth mostly below about 0.91 (no sharp cut-off); inconclusive means no clear call, values can overlap the other calls; inactive means mostly above about 0.92. This is one part of the list.
Experiment: chemical genetic growth profiling, strain panel (AID 1159580);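 further: tested at 20 µM; growth read once vehicle control cultures reached saturation at 30 °C; 1 = growth at the plate median or of vehicle wells; lower values mean less growth of the strain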
Conditions: growth OD
[1] = S. cerevisiae deletion strains, locus YDL101C, strain DUN1, hits give low values
[2] = S. cerevisiae deletion strains, locus YHR030C, strain SLT2, hits give low values
[3] = S. cerevisiae deletion strains, locus YAL013W, strain DEP1, hits give low values
[4] = S. cerevisiae deletion strains, locus YBR229C, strain ROT2, hits give low values
[5] = S. cerevisiae deletion strains, locus YDR150W, strain NUM1, hits give low values
[6] = S. cerevisiae deletion strains, locus YEL061C, strain CIN8, hits give low values
[7] = S. cerevisiae deletion strains, locus YGR078C, strain PAC10, hits give low values
[8] = S. cerevisiae deletion strains, locus YHR087W, strain rtc3, hits give low values
[9] = S. cerevisiae deletion strains, locus YJR043C, strain POL32, hits give low values
[10] = S. cerevisiae deletion strains, locus YJR075W, strain HOC1, hits give low values
[11] = S. cerevisiae deletion strains, locus YLR039C, strain RIC1, hits give low values
[12] = S. cerevisiae deletion strains, locus YLR058C, strain SHM2 (second series), hits give low values
[13] = S. cerevisiae deletion strains, locus YLR085C, strain ARP6, hits give low values
[14] = S. cerevisiae deletion strains, locus YLR262C, strain YPT6, hits give low values
[15] = S. cerevisiae deletion strains, locus YML094W, strain GIM5, hits give low values
[16] = S. cerevisiae deletion strains, locus YMR219W, strain ESC1, hits give low values
[17] = S. cerevisiae deletion strains, locus YMR263W, strain SAP30, hits give low values
[18] = S. cerevisiae deletion strains, locus YNL128W, strain TEP1, hits give low values
[19] = S. cerevisiae deletion strains, locus YNL153C, strain GIM3, hits give low values
[20] = S. cerevisiae deletion strains, locus YNL298W, strain CLA4 (second series), hits give low values
[21] = S. cerevisiae deletion strains, locus YNL322C, strain KRE1, hits give low values
[22] = S. cerevisiae deletion strains, locus YNR030W, strain Alg12, hits give low values
[23] = S. cerevisiae deletion strains, locus YPL055C, strain LGE1, hits give low values
[24] = S. cerevisiae deletion strains, locus YPL241C, strain CIN2, hits give low values
[25] = S. cerevisiae deletion strains, locus YPR135W, strain CTF4, hits give low values
[26] = S. cerevisiae strains, strain wild type, hits give low values

Measured: normalized growth

O=C(Nc1cc(Cl)cc(Cl)c1)c1cc(Br)ccc1O
inactive: S. cerevisiae deletion strains, locus YAR019C, strain CDC15, hits give low values 0.944 | S. cerevisiae deletion strains, locus YBL105C, strain PKC1, hits give low values 0.958 | S. cerevisiae deletion strains, locus YBR135W, strain CKS1, hits give low values 0.946 | S. cerevisiae deletion strains, locus YBR136W, strain MEC1, hits give low values 0.949 | S. cerevisiae deletion strains, locus YBR160W, strain CDC28, hits give low values 0.955 | S. cerevisiae deletion strains, locus YDL017W, strain CDC7, hits give low values 0.942 | S. cerevisiae deletion strains, locus YDL028C, strain MPS1, hits give low values 0.955 | [1] 0.985 | S. cerevisiae deletion strains, locus YDL108W, strain KIN28, hits give low values 0.953 | S. cerevisiae deletion strains, locus YDL132W, strain cdc53, hits give low values 0.933 | S. cerevisiae deletion strains, locus YDL214C, strain PRR2, hits give low values 0.849 | S. cerevisiae deletion strains, locus YDR052C, strain DBF4, hits give low values 0.925 | S. cerevisiae deletion strains, locus YDR054C, strain cdc34, hits give low values 0.939 | S. cerevisiae deletion strains, locus YDR226W, strain ADK1, hits give low values 0.935 | S. cerevisiae deletion strains, locus YDR477W, strain SNF1, hits give low values 0.872 | S. cerevisiae deletion strains, locus YER123W, strain YCK3, hits give low values 0.774 | S. cerevisiae deletion strains, locus YER133W, strain GLC7, hits give low values 0.831 | S. cerevisiae deletion strains, locus YFL009W, strain cdc4, hits give low values 0.936 | S. cerevisiae deletion strains, locus YFL029C, strain CAK1, hits give low values 0.942 | S. cerevisiae deletion strains, locus YFR003C, strain YPI1, hits give low values 0.949 | S. cerevisiae deletion strains, locus YFR019W, strain FAB1, hits give low values 0.91 | S. cerevisiae deletion strains, locus YFR028C, strain CDC14, hits give low values 0.94 | S. cerevisiae deletion strains, locus YGR040W, strain KSS1, hits give low values 0.888 | S. cerevisiae deletion strains, locus YGR052W, strain FMP48, hits give low values 0.847 | S. cerevisiae deletion strains, locus YHR079C, strain IRE1, hits give low values 0.68 | S. cerevisiae deletion strains, locus YHR082C, strain KSP1, hits give low values 0.964 | S. cerevisiae deletion strains, locus YHR205W, strain SCH9, hits give low values 0.656 | S. cerevisiae deletion strains, locus YIL147C, strain SLN1, hits give low values 0.945 | S. cerevisiae deletion strains, locus YJL095W, strain BCK1, hits give low values 0.76 | S. cerevisiae deletion strains, locus YJL128C, strain PBS2, hits give low values 0.959 | S. cerevisiae deletion strains, locus YJR016C, strain ILV3, hits give low values 0.944 | S. cerevisiae deletion strains, locus YJR066W, strain TOR1 (second series), hits give low values 0.774 | S. cerevisiae deletion strains, locus YJR066W, strain TOR1, hits give low values 0.792 | S. cerevisiae deletion strains, locus YKL048C, strain ELM1, hits give low values 0.848 | S. cerevisiae deletion strains, locus YKL067W, strain YNK1, hits give low values 0.799 | S. cerevisiae deletion strains, locus YKL101W, strain HSL1, hits give low values 0.853 | S. cerevisiae deletion strains, locus YKL193C, strain SDS22, hits give low values 0.936 | S. cerevisiae deletion strains, locus YKL203C, strain TOR2, hits give low values 0.86 | S. cerevisiae deletion strains, locus YLR113W, strain HOG1, hits give low values 0.892 | S. cerevisiae deletion strains, locus YLR133W, strain CKI1, hits give low values 0.821 | S. cerevisiae deletion strains, locus YLR403W, strain SFP1, hits give low values 0.747 | S. cerevisiae deletion strains, locus YML070W, strain DAK1, hits give low values 0.872 | S. cerevisiae deletion strains, locus YMR001C, strain CDC5, hits give low values 0.941 | S. cerevisiae deletion strains, locus YMR205C, strain PFK2 (second series), hits give low values 0.858 | S. cerevisiae deletion strains, locus YMR277W, strain FCP1, hits give low values 0.945 | S. cerevisiae deletion strains, locus YNL006W, strain LST8, hits give low values 0.938 | S. cerevisiae deletion strains, locus YNL020C, strain ARK1, hits give low values 0.738 | S. cerevisiae deletion strains, locus YNL161W, strain CBK1, hits give low values 0.947 | S. cerevisiae deletion strains, locus YNL183C, strain NPR1, hits give low values 0.917 | S. cerevisiae deletion strains, locus YNL207W, strain RIO2, hits give low values 0.955 | S. cerevisiae deletion strains, locus YNL222W, strain SSU72, hits give low values 0.949 | S. cerevisiae deletion strains, locus YNL307C, strain MCK1 (second series), hits give low values 0.703 | S. cerevisiae deletion strains, locus YOL078W, strain AVO1, hits give low values 0.952 | S. cerevisiae deletion strains, locus YOL136C, strain PFK27, hits give low values 0.767 | S. cerevisiae deletion strains, locus YOR061W, strain CKA2, hits give low values 0.749 | S. cerevisiae deletion strains, locus YOR119C, strain RIO1, hits give low values 0.925 | S. cerevisiae deletion strains, locus YOR231W, strain MKK1, hits give low values 0.888 | S. cerevisiae deletion strains, locus YOR329C, strain SCD5, hits give low values 0.948 | S. cerevisiae deletion strains, locus YPL031C, strain PHO85, hits give low values 0.841 | S. cerevisiae deletion strains, locus YPL153C, strain RAD53, hits give low values 0.84 | S. cerevisiae deletion strains, locus YPL204W, strain HRR25, hits give low values 0.801 | S. cerevisiae deletion strains, locus YPL209C, strain IPL1, hits give low values 0.945 | S. cerevisiae deletion strains, locus YPL256C, strain CLN2, hits give low values 0.871 | S. cerevisiae deletion strains, locus YPR025C, strain CCL1, hits give low values 0.951 | S. cerevisiae deletion strains, locus YPR106W, strain ISR1, hits give low values 0.971 | S. cerevisiae deletion strains, locus YPR111W, strain DBF20, hits give low values 0.96 | S. cerevisiae deletion strains, strain NNK1, hits give low values 0.964 | S. cerevisiae deletion strains, strain TSCII, hits give low values 0.942
active: S. cerevisiae deletion strains, locus YGR092W, strain DBF2, hits give low values 0.405 | [2] 0.816 | S. cerevisiae deletion strains, locus YJL157C, strain FAR1, hits give low values 0.698

Nc1c(Cl)cc(C(=O)Nc2cc(Cl)cc(Cl)c2)cc1Cl
inactive: [4] 0.957 | S. cerevisiae deletion strains, locus YCL061C, strain MRC1, hits give low values 0.994 | [1] 1.02 | S. cerevisiae deletion strains, locus YDL134C, strain PPH21, hits give low values 0.978 | [5] 0.934 | [6] 0.956 | [7] 0.977 | [8] 0.935 | [10] 0.97 | [12] 0.99 | [13] 0.842 | [14] 0.847 | [15] 0.872 | [16] 0.976 | [17] 0.934 | [18] 0.982 | [19] 0.984 | [21] 1 | [25] 0.894 | [26] 0.956
active: [3] 0.897 | [2] 0.496 | [9] 0.907 | [11] 0.77 | S. cerevisiae deletion strains, locus YMR307W, strain GAS1, hits give low values 0.651 | [20] 0.825 | [22] 0.778 | [23] 0.8 | [24] 0.821

O=C(NNC(=O)c1ccc[nH]1)Nc1cc(Cl)cc(Cl)c1
inactive: [3] 1.01 | [4] 1 | [1] 0.991 | [5] 0.994 | [6] 0.996 | [7] 1 | S. cerevisiae deletion strains, locus YGR229C, strain SMI1, hits give low values 1.02 | [2] 1.07 | [8] 1.02 | [9] 1.01 | [10] 1.01 | S. cerevisiae deletion strains, locus YKL190W, strain CNB1, hits give low values 1.01 | [11] 1.05 | [12] 1.01 | [13] 1.04 | [14] 1.03 | [15] 0.992 | [16] 1 | [17] 1.02 | [18] 1.03 | [19] 0.988 | [20] 1.05 | [21] 0.996 | [22] 1.01 | S. cerevisiae deletion strains, locus YOL006C, strain TOP1, hits give low values 1.08 | [23] 1.02 | [24] 0.922 | [25] 1 | [26] 1.02
